Results on 16 molecules are retold here after PubChem BioAssay AID720650 (Broad Institute, 2013).

By AC50 is commonly meant the concentration at which the activity in the assay is half-maximal.

The structures appear in SMILES notation. Activity calls are given as the source filed them. How the calls were made is not given here.

The assay is described as follows: C difficile toxins, biochemical counterscreen, UDPG substrate absence, confirmatory dose response (AID 720650). As to conditions: series mostly up to 19.5 µM. In general terms: A counterscreen serves to expose hits that act by an unwanted route or on another target.
As to `O=C(NNc1nc2c(F)cccc2s1)C1COc2ccccc2O1` (stereo unspecified), the concentration at half-maximal activity (AC50) is 0.34 µM (active).
Next, `O=S(=O)(NC1CCCCCCC1)c1ccc(F)cc1`: “inactive”.
Next, `CCNC(=O)[C@H]1[C@H](CO)[C@H]2Cn3c(ccc(-c4ccccc4)c3=O)[C@H]2N1CC`: “inactive”.
Next, `COc1cc(N=Nc2c(C)n(C)n(-c3ccccc3)c2=O)ccc1N`: “inactive”; `CC(=O)N1CCN(c2ccc(S(C)(=O)=O)cc2[N+](=O)[O-])CC1`: “inactive”.
Turning to `COc1cccc(C(=O)Nc2ccc3c(c2)C(=O)N(C)[C@@H]2CC[C@H](CC(=O)NCCCN4CCOCC4)O[C@@H]2CO3)c1`, the AC50 entry is “inactive”.
Next, `O=C(C[n+]1ccccc1)N/N=C/c1ccc(O)cc1`: 20.2 µM (active); `CCOC(=O)c1ccc[n+](CC(=O)c2ccc(NC(=O)c3ccccc3)cc2)c1`: “inactive”.
In the case of `S=c1[nH]nc(-c2ccccn2)n1/N=C/c1ccc(Cl)cc1` it was “inactive”.
In the case of `O=C(Nc1ccc(O)cc1)/C(=C\c1cccs1)NC(=O)c1ccccc1` it was 17.1 µM (active).
Consider `COc1ccc(Br)cc1C(=O)Nc1ccc(O)cc1`, for which the concentration at half-maximal activity (AC50) is 9.64 µM (active).
Next, `COc1ccc(C2=NS(=O)(=O)N(C)C(C(=O)N3CCc4ccccc4C3)=C2)cc1OC`: “inactive”; `N/C(=N\N=C\c1ccc(O)cc1)c1nonc1N`: 5.49 µM (active); `CCOC(=O)c1ccc(NC(=O)Oc2cc(C)c(Cl)cc2C(C)C)cc1`: “inactive”.
In the case of `Cc1ccc(NS(=O)(=O)c2ccc(C)c(NC(=S)NCCN3CCOCC3)c2)c(C)c1` it was “inactive”.
In the case of `N#CCCN(C(=O)COC(=O)c1cc(=O)c2ccccc2o1)c1ccccc1` it was “inactive”.
